# Measured values published in the supplement of paper PMC8728848.
# Shown is part of a subset that was picked to be rich in the strongest signals.
# How the values were obtained:
# Assay in all cases: glycan array binding signal (z-score within array); higher = stronger binding
# Settings in all cases: glycan notation: IUPAC condensed, linker removed
# [1] = molecular target: Fuc(a1-2)Gal(b1-4)GlcNAc(b1-2)Man
# How it was run: (§1)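 Glycan array data came from 3228 arrays in the Consortium for Functional Glycomics database, and only arrays with an available protein sequence were kept. Glycan names were put into IUPAC-condensed notation, and columns mapping to the same glycan were averaged. The binding signal is a within-array Z-score, averaged across arrays of one protein sequence run at different concentrations or buffers and across linkers. A negative Z-score can be read as non-binding.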
# [2] = molecular target: Fuc(a1-2)Gal(b1-4)GlcNAc(b1-2)Man(a1-3)[Fuc(a1-2)Gal(b1-4)GlcNAc(b1-2)Man(a1-6)]Man(b1-4)GlcNAc(b1-4)GlcNAc
# How it was run: as §1
# [3] = molecular target: Fuc(a1-2)Gal(b1-4)[Fuc(a1-3)]GlcNAc(b1-2)Man(a1-3)[Fuc(a1-2)Gal(b1-4)[Fuc(a1-3)]GlcNAc(b1-2)Man(a1-6)]Man(b1-4)GlcNAc(b1-4)[Fuc(a1-6)]GlcNAc
# How it was run: as §1
# Fuc(a1-2)Gal6S(b1-4)Glc = molecular target: Fuc(a1-2)Gal6S(b1-4)Glc
# How it was run: as §1
# [4] = molecular target: Fuc(a1-2)[Gal(a1-3)]Gal(b1-3)GlcNAc(b1-2)Man(a1-3)[Fuc(a1-2)[Gal(a1-3)]Gal(b1-3)GlcNAc(b1-2)Man(a1-6)]Man(b1-4)GlcNAc(b1-4)GlcNAc
# How it was run: as §1
# [5] = molecular target: Fuc(a1-2)[GalNAc(a1-3)]Gal(b1-3)GlcNAc
# How it was run: as §1
# [6] = molecular target: Fuc(a1-2)[GalNAc(a1-3)]Gal(b1-4)Glc
# How it was run: as §1
# [7] = molecular target: Fuc(a1-3)[Gal(b1-4)]GlcNAc(b1-2)Man(a1-3)[Fuc(a1-3)[Gal(b1-4)]GlcNAc(b1-2)Man(a1-6)]Man(b1-4)GlcNAc(b1-4)GlcNAc
# How it was run: as §1
# [8] = molecular target: Gal(a1-3)Gal(b1-3)[Fuc(a1-4)]GlcNAc(b1-2)Man(a1-3)[Gal(a1-3)Gal(b1-3)[Fuc(a1-4)]GlcNAc(b1-2)Man(a1-6)]Man(b1-4)GlcNAc(b1-4)GlcNAc
# How it was run: as §1
# [9] = molecular target: Gal(a1-3)[Gal(a1-4)]Gal(b1-4)GlcNAc
# How it was run: as §1
# [10] = molecular target: Gal(b1-3)GlcNAc(b1-2)[Gal(b1-3)GlcNAc(b1-6)]Man(a1-6)[Gal(b1-3)GlcNAc(b1-2)Man(a1-3)]Man(b1-4)GlcNAc(b1-4)GlcNAc
# How it was run: as §1
# [11] = molecular target: Gal(b1-3)GlcNAc(b1-6)GalNAc
# How it was run: as §1
# [12] = molecular target: Gal(b1-3)[Fuc(a1-4)]GlcNAc
# How it was run: as §1
# Gal(b1-4)GlcNAc(b1-2)Man = molecular target: Gal(b1-4)GlcNAc(b1-2)Man
# How it was run: as §1
# [13] = molecular target: Gal(b1-4)GlcNAc(b1-2)Man(a1-3)[Gal(b1-4)GlcNAc(b1-2)Man(a1-6)]Man(b1-4)GlcNAc(b1-4)[Fuc(a1-6)]GlcNAc
# How it was run: as §1
# [14] = molecular target: Gal(b1-4)GlcNAc(b1-2)Man(a1-6)[Man(a1-3)]Man(b1-4)GlcNAc(b1-4)GlcNAc
# How it was run: as §1
# [15] = molecular target: Gal(b1-4)GlcNAc(b1-3)Gal(b1-4)GlcNAc(b1-3)Gal(b1-4)GlcNAc(b1-3)Gal(b1-4)GlcNAc(b1-3)Gal(b1-4)GlcNAc(b1-2)Man(a1-3)[Gal(b1-4)GlcNAc(b1-3)Gal(b1-4)GlcNAc(b1-3)Gal(b1-4)GlcNAc(b1-3)Gal(b1-4)GlcNAc(b1-3)Gal(b1-4)GlcNAc(b1-2)Man(a1-6)]Man(b1-4)GlcNAc(b1-4)GlcNAc
# How it was run: as §1
# [16] = molecular target: Gal(b1-4)GlcNAc(b1-3)Gal(b1-4)GlcNAc(b1-3)Gal(b1-4)GlcNAc(b1-3)Gal(b1-4)GlcNAc(b1-3)Gal(b1-4)GlcNAc(b1-3)Gal(b1-4)GlcNAc(b1-2)Man(a1-3)[Gal(b1-4)GlcNAc(b1-3)Gal(b1-4)GlcNAc(b1-3)Gal(b1-4)GlcNAc(b1-3)Gal(b1-4)GlcNAc(b1-3)Gal(b1-4)GlcNAc(b1-3)Gal(b1-4)GlcNAc(b1-2)Man(a1-6)]Man(b1-4)GlcNAc(b1-4)GlcNAc
# How it was run: as §1
# [17] = molecular target: Gal(b1-4)GlcNAc(b1-3)Gal(b1-4)GlcNAc(b1-3)GalNAc
# How it was run: as §1
# Gal3S6S(b1-4)GlcNAc = molecular target: Gal3S6S(b1-4)GlcNAc
# How it was run: as §1
# [18] = molecular target: GalNAc3S(b1-4)[Fuc(a1-3)]GlcNAc
# How it was run: as §1
# [19] = molecular target: GlcA3S(b1-3)Gal(b1-4)GlcNAc(b1-2)Man
# How it was run: as §1
# [20] = molecular target: GlcNAc(a1-4)Gal(b1-4)GlcNAc(b1-3)Gal(b1-4)GlcNAc(b1-3)Gal(b1-4)GlcNAc
# How it was run: as §1
# [21] = molecular target: GlcNAc(b1-2)Man(a1-3)[GlcNAc(b1-4)][GlcNAc(b1-2)Man(a1-6)]Man(b1-4)GlcNAc(b1-4)GlcNAc
# How it was run: as §1
# [22] = molecular target: GlcNAc(b1-2)[GlcNAc(b1-4)]Man(a1-3)[GlcNAc(b1-2)Man(a1-6)]Man(b1-4)GlcNAc(b1-4)GlcNAc
# How it was run: as §1
# GlcNAc(b1-3)Gal(b1-4)Glc = molecular target: GlcNAc(b1-3)Gal(b1-4)Glc
# How it was run: as §1
# [23] = molecular target: GlcNAc(b1-3)Gal(b1-4)GlcNAc(b1-3)Gal(b1-4)GlcNAc
# How it was run: as §1
# [24] = molecular target: GlcNAc(b1-3)Gal(b1-4)GlcNAc(b1-3)Gal(b1-4)GlcNAc(b1-3)Gal(b1-4)GlcNAc(b1-2)Man(a1-3)[GlcNAc(b1-3)Gal(b1-4)GlcNAc(b1-3)Gal(b1-4)GlcNAc(b1-3)Gal(b1-4)GlcNAc(b1-2)Man(a1-6)]Man(b1-4)GlcNAc(b1-4)[Fuc(a1-6)]GlcNAc
# How it was run: as §1
# [25] = molecular target: GlcNAc(b1-3)Gal(b1-4)GlcNAc(b1-3)GalNAc
# How it was run: as §1
# Kdn(a2-6)Gal(b1-4)GlcNAc = molecular target: Kdn(a2-6)Gal(b1-4)GlcNAc
# How it was run: as §1
# [26] = molecular target: Man(a1-2)Man(a1-3)[Man(a1-2)Man(a1-6)]Man
# How it was run: as §1
# [27] = molecular target: Man(a1-3)[Man(a1-6)]Man(a1-6)[Man(a1-3)]Man(b1-4)GlcNAc(b1-4)GlcNAc
# How it was run: as §1
# MurNAc(b1-4)GlcNAc = molecular target: MurNAc(b1-4)GlcNAc
# How it was run: as §1
# [28] = molecular target: Neu5Ac(a2-3)Gal(b1-3)GalNAc
# How it was run: as §1
# [29] = molecular target: Neu5Ac(a2-3)Gal(b1-3)]Neu5Ac(a2-3)Gal(b1-4)]GlcNAc
# How it was run: as §1
# [30] = molecular target: Neu5Ac(a2-3)Gal(b1-4)GlcNAc(b1-2)[Neu5Ac(a2-3)Gal(b1-4)GlcNAc(b1-4)]Man(a1-3)[GlcNAc(b1-4)][Neu5Ac(a2-3)Gal(b1-4)GlcNAc(b1-4)Man(a1-6)]Man(b1-4)GlcNAc(b1-4)GlcNAc
# How it was run: as §1
# [31] = molecular target: Neu5Ac(a2-3)Gal(b1-4)GlcNAc(b1-3)Gal(b1-4)GlcNAc(b1-3)GalNAc
# How it was run: as §1
# [32] = molecular target: Neu5Ac(a2-3)[GalNAc(b1-4)]Gal(b1-4)Glc
# How it was run: as §1
# [33] = molecular target: Neu5Ac(a2-6)Gal(b1-4)GlcNAc(b1-2)Man(a1-3)[Neu5Ac(a2-6)Gal(b1-4)GlcNAc(b1-2)Man(a1-6)]Man(b1-4)GlcNAc(b1-4)GlcNAc
# How it was run: as §1
# [34] = molecular target: Neu5Ac(a2-8)Neu5Gc(a2-3)Gal(b1-4)GlcNAc
# How it was run: as §1
# Neu5Gc(a2-3)Gal(b1-4)Glc = molecular target: Neu5Gc(a2-3)Gal(b1-4)Glc
# How it was run: as §1
# [35] = molecular target: Neu5Gc(a2-6)Gal(b1-4)GlcNAc
# How it was run: as §1
binder,measurement,setting,value
PX15618A-bth-503-24-503 (Bacteroides thetaiotaomicron) (protein) NKSEDKLSGDDFWAQGNETNAEAFLLSIYNSFRNATMSQRPFLTYSGDMRCAPITAYSTGDKYVAYLANNDMGELRNTYPDDARGGLIMQWDVFYTAIQDANILLAEIDKVPGMDELKRSRFKAEAIFMRSLSYFFIVRAFGDVPYYTNAYNEAPLPRTNMVIVLQNCLADLQPLLDDDPGAEVLPWSYSSYSSKGIRASRGSVIALMMHINLWLVQFDAQNKEQYYRNVVSLGEELERNNGAYSLLDINRSSVIFAGGSDEGLFEIAQNINFNEIFMMNAKFSDNVSYSCLNKSMPLFCYSGDYLMTLFPMYEDDARKELWFDEKIYSTSVSSSAPKEIKKFWNIDTYGNGTITSNSGNQIVFRYAGALLLYAEALAALGTNDTKACELLNRVRNRAHASEINTSGSELMDAIFWERCRELIGEGHYYYDLVRTGKVYNRNYCMNPMTRTNFNVGAWTWPIHRNALKNNTQIGLNLFWE,glycan array binding signal (z-score),[1],-0.103
same,glycan array binding signal (z-score),[2],2.2
same,glycan array binding signal (z-score),[3],0.352
same,glycan array binding signal (z-score),Fuc(a1-2)Gal6S(b1-4)Glc,2.77
same,glycan array binding signal (z-score),[4],-0.62
same,glycan array binding signal (z-score),[5],-0.665
same,glycan array binding signal (z-score),[6],-0.32
same,glycan array binding signal (z-score),[7],-0.28
same,glycan array binding signal (z-score),[8],6.49
same,glycan array binding signal (z-score),[9],3.72
same,glycan array binding signal (z-score),[10],2.47
same,glycan array binding signal (z-score),[11],2.58
same,glycan array binding signal (z-score),[12],-0.361
same,glycan array binding signal (z-score),Gal(b1-4)GlcNAc(b1-2)Man,-0.307
same,glycan array binding signal (z-score),[13],0.092
same,glycan array binding signal (z-score),[14],12.1
same,glycan array binding signal (z-score),[15],2.83
same,glycan array binding signal (z-score),[16],2.95
same,glycan array binding signal (z-score),[17],-0.08
same,glycan array binding signal (z-score),Gal3S6S(b1-4)GlcNAc,3.43
same,glycan array binding signal (z-score),[18],-0.361
same,glycan array binding signal (z-score),[19],-0.619
same,glycan array binding signal (z-score),[20],-0.188
same,glycan array binding signal (z-score),[21],-0.381
same,glycan array binding signal (z-score),[22],-0.803
same,glycan array binding signal (z-score),GlcNAc(b1-3)Gal(b1-4)Glc,-0.199
same,glycan array binding signal (z-score),[23],-0.161
same,glycan array binding signal (z-score),[24],0.037
same,glycan array binding signal (z-score),[25],0.059
same,glycan array binding signal (z-score),Kdn(a2-6)Gal(b1-4)GlcNAc,0.229
same,glycan array binding signal (z-score),[26],-0.505
same,glycan array binding signal (z-score),[27],0.524
same,glycan array binding signal (z-score),MurNAc(b1-4)GlcNAc,0.506
same,glycan array binding signal (z-score),[28],-0.436
same,glycan array binding signal (z-score),[29],0.09
same,glycan array binding signal (z-score),[30],-0.189
same,glycan array binding signal (z-score),[31],-0.707
same,glycan array binding signal (z-score),[32],-0.82
same,glycan array binding signal (z-score),[33],-0.217
same,glycan array binding signal (z-score),[34],13.7
same,glycan array binding signal (z-score),Neu5Gc(a2-3)Gal(b1-4)Glc,-0.471
same,glycan array binding signal (z-score),[35],-0.58
